Source: PubChem (National Center for Advancing Translational Sciences (NCATS))
D1 potentiator = Potentiators of Human D1 Dopamine Receptor: qHTS; actives 0.036% (n = 360,000); AID 504651, 2011; potentiation, % at 10 µM; HEK293 TREx D1 cells, calcium flux, dopamine EC20 potentiation; D(1A) dopamine receptor (Homo sapiens), P21728; in the data active = potentiation above about 30%; also: 0% is about no effect
Target sequence (P21728 whole entry, looked up): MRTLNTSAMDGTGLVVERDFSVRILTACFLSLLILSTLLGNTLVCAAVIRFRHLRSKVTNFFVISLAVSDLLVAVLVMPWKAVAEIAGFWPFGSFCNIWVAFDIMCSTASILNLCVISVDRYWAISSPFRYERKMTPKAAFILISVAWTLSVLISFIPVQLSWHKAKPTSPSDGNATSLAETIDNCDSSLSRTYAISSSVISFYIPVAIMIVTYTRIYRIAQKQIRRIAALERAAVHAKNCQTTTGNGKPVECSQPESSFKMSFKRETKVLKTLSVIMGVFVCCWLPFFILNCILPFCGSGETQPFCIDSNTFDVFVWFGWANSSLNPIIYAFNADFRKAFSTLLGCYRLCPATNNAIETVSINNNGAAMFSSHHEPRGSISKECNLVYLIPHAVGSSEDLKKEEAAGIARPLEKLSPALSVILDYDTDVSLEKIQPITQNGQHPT
D1 antag = Antagonist of Human D 1 Dopamine Receptor: qHTS; D(1A) dopamine receptor (Homo sapiens), P21728; activity change, negative = inhibition, % at 10 µM; actives 3.2% (n = 360,000); HEK293 TREx D1 cells, calcium flux, dopamine EC80; hits give low values; in the data active = activity change below about -30%; also: % is scaled to controls: 0 for no effect and ±100 for the full control effect
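Calcium flux readout: force-coupled, inducible Hek293 Trex D1 line, cells induced overnight at 30 C with tetracycline, dye-loaded 30–90 min at RT. Antagonism scored against EC80 dopamine challenge given 180 s after compound.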
TRHR PAM = qHTS for Small Molecule Agonists and Allosteric Enhancers of Human TRH Receptor: Primary Screen for Enhancers. Thyrotropin-releasing hormone receptor (Homo sapiens), P34981. TRHR cells, fluo-8 calcium fluorescence, EC20 TRH enhancement. enhancement, % at 2 µM. actives 0.66% (n = 360,000). AID 493056, 2011; in the data active = enhancement above about 30%; also: 0% is about no effect
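TRHR-expressing cells loaded with fluo-8 calcium dye were read kinetically (ex 480/em 530) during compound addition, then stimulated with an EC20 of TRH (10 nM final). Enhancement of the Gq-mediated intracellular calcium response was scored.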
TRHR ag = qHTS for Small Molecule Agonists and Allosteric Enhancers of Human TRH Receptor: Primary Screen for Agonists; Thyrotropin-releasing hormone receptor (Homo sapiens), P34981; TRHR cells, calcium flux fluo-8, FDSS agonist mode; activation, % at 2 µM; actives 0.18% (n = 360,000); AID 493084, 2011; also: 0% is about no effect
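Agonist-mode FDSS calcium read (Ex 480/Em 530, 1 s cycles) in 1536-well TRHR cells with fluo-8 dye, after 10-cycle baseline and 23 nL compound addition; TRH at EC20 (10 nM final) added afterwards for the enhancer phase.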
D1 ag = Allosteric Agonists of the Human D1 Dopamine Receptor: qHTS; D(1A) dopamine receptor (Homo sapiens), P21728; HEK293 T-REx D1 cells, calcium flux, agonist mode; activation, % at 2 µM; actives 1% (n = 360,000); AID 504660, 2011; also: 0% is about no effect
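Inducible HEK293 T-REx D1 cells, force-coupled to calcium signalling, were plated at 4000 cells/well with tetracycline and held overnight at 30 C. After no-wash calcium dye loading, compound-evoked calcium rise over 180 s flagged agonists.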
An asterisk follows results filed as active; nt = no result shown; ! = not confirmed by another sample. Rows were chosen to be rich in hits. Some 4.7% of all compounds tested hit in one or more screens of this group. Rule as the data show it, unless noted: active = activation above about 30%; inactive = the rest.

SMILES	D1 potentiator	D1 antag	TRHR PAM	TRHR ag	D1 ag
O=C(Nc1ccc2c(c1)OCCO2)c1cccn(Cc2cccc(F)c2)c1=O	2	nt	0	0	1
Cc1ccc(C(=O)N[C@@H](C)CN2C3=NC[C@H](Cc4ccccc4)N3C[C@H]2Cc2ccc(O)cc2)cc1Br	-12	-65*	0	-1	0
O=c1[nH]c(=O)n(Cc2ccc(F)cc2)c(O)c1C=Nc1ccc(Cl)cc1	-5	-1	-7	1	3
CCN(CC)c1ccc(N=Cc2c(O)n(-c3ccccc3)c(=O)[nH]c2=O)cc1	-1	-1	4	-1	86*
c1ccc2c(c1)CSc1ccccc1C2C1=NCCN1 (stereo not drawn)	0	-11	5	-1	6
CCOc1cccc(CNC2CN3CCC2CC3)c1 (stereo not drawn)	-7	-51*	-1	1	3
CC(N)Cc1ccccc1Sc1ccc(O)cc1 (stereo not drawn)	-5	-3	6	0	19
O=C(COC(=O)Cc1ccccc1)NC12CC3CC(CC(C3)C1)C2	0	10	-2	0	-1
C=Cc1ccc(Cn2c(C)c(CNCCc3cc(OC)ccc3OC)c(C(=O)O)c2C)cc1	0	15	-10	0	-2
O=C(Nc1ccc(Br)cc1C(=O)c1ccccc1Cl)c1ccc(Br)cc1	0	3	-2	1	4
CC(C)C[C@H](NC(=O)[C@@H]1CCCN1C(=O)[C@@H](N)Cc1ccc(O)cc1)C(=O)NCC(N)=O	7	-37*	-3	1	1
CN(c1ccc(OCC(=O)N2CCN(C/C=C/c3ccccc3)CC2)cc1)S(=O)(=O)c1cccs1	-1	-43*	-6	1	10
O=C(Nc1ccc(F)c(Cl)c1)N(Cc1ccc2c(c1)OCO2)C1CCN(Cc2ccccc2)CC1	2	-19	7	2	17
COc1cc(CCN)ccc1O	-4	10	7	-1	1
OC(CN1CC=C(c2ccccc2)CC1)c1ccccc1 (stereo not drawn)	-2	-11	35*	1	4
C=CCN1C(=O)NC(=O)/C(=C/C=C/c2ccccc2)C1=O	-11	-34*	-5	1	3
Cc1ccc(S(=O)(=O)NCC2CCC(C(=O)N3CCC4(CC3)OCCO4)CC2)cc1 (stereo not drawn)	-13	-55*	2	1	4
COC(=O)C1=C(c2ccc(C(C)=O)cc2)C[C@@H]2CC[C@H]1N2C(=O)N1CCCCC1	3	1	0	0	0
C=CCN1C(=O)/C(=C/c2cccs2)C(=O)NC1=S	-5	-8	3	-1	0
COc1ccc(C)cc1NC(=O)c1cccn(Cc2cccc([N+](=O)[O-])c2)c1=O	5	nt	4	1	0
O=C(Cn1ncc2c3ccccc3n(Cc3cccc(Cl)c3)c2c1=O)N1CCC2(CC1)OCCO2	6	1	4	1	7
COc1ccc(CNCCc2ccc3c(c2)OCO3)cc1Br	-4	-18	-2	0	78*
Cc1ccc(/C=C2\C(=O)NC(=S)N(c3ccc(F)cc3)C2=O)o1	5	-15	13	2	9
O=C(COc1cc(Cl)ccc1Cl)Nc1ccc(Cl)cc1C(=O)c1ccccc1	1	11	-2	0	-3
Clc1ccccc1NC1=NCCCS1	-3	-1	35*	0	5
SMILES	D1 potentiator	D1 antag	TRHR PAM	TRHR ag	D1 ag
FC(F)(F)c1ccc(CNCCc2ccc3c(c2)OCO3)cc1	-2	4	10	1	35*
CCOc1ccc(-n2c(O)c(C=Nc3ccc(N(CC)CC)cc3)c(=O)[nH]c2=O)cc1	-4	1	2	22	17
COc1ccc(N2C(=O)NC(=O)/C(=C\c3cn(C)c4ccccc34)C2=O)cc1	0	-11	9	16	54*
Cc1cccc(Cn2cccc(C(=O)Nc3nnc(C)s3)c2=O)c1	0	nt	-2	0	-1
Cc1ccc(-c2nc(N3CCOCC3)s[n+]2-c2ccccc2)cc1	-2	2	31*	0	0
Cc1ccc(-n2cc(CNC(C)Cc3cnccn3)c(-c3cccc(C)c3)n2)cc1 (stereo not drawn)	-3	35	7	0	37*
CNc1ccc2oc(C[C@H]3O[C@@]4(CC[C@H]3C)O[C@H]([C@H](C)C(=O)c3ccc[nH]3)[C@H](C)C[C@H]4C)nc2c1C(=O)O	-6	-45*	-17	123*	419*
Cc1ccc(NC(=O)N(Cc2ccc3c(c2)OCO3)C2CCN(Cc3ccccc3)CC2)cc1Cl	-5	-7	-5	5	42*
COc1ccccc1CCNCc1ccc(OC)c(OC)c1OC	-5	-6	39*	0	16
CC(=O)Nc1ccccc1C(=O)OCC(=O)c1ccc2ccccc2c1	-8	6	-3	-1	23
Cc1ccc(CNC(=O)CCCn2c(=O)c3sccc3n(CC(=O)Nc3c(C)cccc3C)c2=O)cc1	1	2	-4	-2	-2
Nc1ccccc1C(=O)OCC(=O)c1ccc2c(c1)OCCO2	-13	-33*	7	-1	13
CCN(CC)c1ccc(/C=C2\C(=O)NC(=S)N(C)C2=O)o1	-5	0	-6	29	65*
CSc1ccccc1C(=O)C1CCCN(Cc2ccncc2)C1 (stereo not drawn)	-4	-13	40*	-1	4
CC(=O)OCC[N+](C)(C)C	2	17	-4	36*	46*!
Fc1ccc(CCNCc2cccc(Cl)c2)cc1	-12	-8	-5	3	42*
COC(=O)C1=C(c2cccc3c2S(=O)(=O)c2ccccc2-3)C[C@@H]2CC[C@H]1N2C(=O)N1CCOCC1	2	7	3	-1	1
COC(=O)C1=C(c2cccc(C#N)c2)C[C@@H]2CC[C@H]1N2C(=O)NC1Cc2ccccc2C1	-5	-41*	-5	0	1
CC1(O)CCN2C(=O)CCc3cccc1c32 (stereo not drawn)	nt	-5	-1	1	1
CCN(CC)c1ccc(CNCCc2ccccc2F)cc1	-6	22	3	1	46*
COc1ccc(C(=O)C2CCCN(Cc3ccc(F)cc3F)C2)cc1F (stereo not drawn)	-3	-32*	-10	0	3
CCCC12CN3CC(C)(CN(C1)C3c1c(C)[nH]c(=O)[nH]c1=O)C2=O (stereo not drawn)	0	-7	-1	1	-1
Cc1cccc(N2CCN(CCc3ccccc3)CC2)c1C	-11	-51*	2	-2	39*
COC(=O)C1=C(c2ccc(OC)c(OC)c2)C[C@@H]2CC[C@H]1N2C(=O)NC1CC1	1	nt	-1	0	1
O=C1NC(=O)N(CCc2ccc(F)cc2)C(=O)/C1=C\C=C\c1ccccc1	5	11	0	2	6
